The list is not random: actives were taken first. Their share in the collection is about 2.9%.
GLP-1R inv ag – inverse agonists of human GLP-1 receptor. P43220. HEK293 GLP-1R CRE-luciferase, luminescence, 24 h; GLP-1R form is constitutively active. Potency, µM (series often up to 38.3 µM), without a hit: at the top dose activity change, negative = inhibition, actives largely listed as inhibitors. 410,000 tested, 1.6% active. AID 624417; also: potency is read from the fitted curve at half-maximal effect; % is scaled to controls: 0 for no effect and ±100 for the full control effect; nearly all actives have a fitted effect of over 55% in size
Target sequence (P43220 whole entry, looked up): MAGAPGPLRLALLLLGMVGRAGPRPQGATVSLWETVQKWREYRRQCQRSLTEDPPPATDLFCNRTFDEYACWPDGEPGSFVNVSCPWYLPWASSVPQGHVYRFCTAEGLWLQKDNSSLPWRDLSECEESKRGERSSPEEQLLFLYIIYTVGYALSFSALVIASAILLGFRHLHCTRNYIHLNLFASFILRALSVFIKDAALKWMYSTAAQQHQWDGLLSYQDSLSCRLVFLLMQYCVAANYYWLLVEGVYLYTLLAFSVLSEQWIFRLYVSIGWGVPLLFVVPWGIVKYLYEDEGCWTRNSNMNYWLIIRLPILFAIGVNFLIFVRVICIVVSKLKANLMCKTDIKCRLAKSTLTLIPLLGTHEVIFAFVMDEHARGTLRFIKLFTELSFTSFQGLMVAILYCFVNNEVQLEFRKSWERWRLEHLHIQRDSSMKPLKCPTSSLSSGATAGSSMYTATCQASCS
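Inverse agonism was detected as reduced cAMP-driven luciferase luminescence after 24 h compound treatment. The cells were HEK293 clones expressing constitutively active human GLP-1R with the reporter. Reporter-only and GPR119 cell lines served as counterscreen controls.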
GLP-1R agonist – GLP-1 receptor (human) agonism | P43220 | HEK293 GLP-1R CRE-luciferase, luminescence, 4-6 h; cells express a hypersensitive GLP-1R form | Potency, µM (titrated, usually from 45.6 µM), for inactives: at the highest dose activation, most hits filed as activators | 380,000 tested, 0.007% active; also: potency is read from the fitted curve at half-maximal effect; % of control where 0% means no effect
LDHA block – inhibitors of human lactate dehydrogenase A | AID 1347041 | activity change, % (values are at about 110 or 230 µM) | 480,000 tested, 0.15% active | P00338 | purified LDHA, NADH/diaphorase-resazurin fluorescence; hits give low values; in the data active = activity change below about -30%; inconclusive = mostly about -25% to -30%;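 also: plate controls were DMSO wells for no effect and wells without enzyme for full effect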
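LDH5 2 nM; NADH 0.06 mM, pyruvate 0.2 mM; 200 mM Tris pH 7.4, EDTA, Tween-20; 5 min RT. Detection: diaphorase 0.133 mg/mL + resazurin 37 µM, fluorescence ex540/em590 at 0 and 20 min; normalized to enzyme-free and DMSO wells.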
GLP1R cytotox – cytotoxicity in counter-screen for GLP-1R inverse agonists; 410,000 tested, 0.13% active; HEK293 cAMP-luciferase reporter cells, luminescence, 24 h; Potency, µM (series often up to 38.3 µM), for the others: at the highest dose activity change, negative = inhibition, hits mostly inhibitors; AID 624418;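 also: loss of luciferase light is scored as toxicity; potency is read from the fitted curve at half-maximal effect; % is scaled to controls: 0 for no effect and ±100 for the full control effect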
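A 23 nL compound transfer followed 12 hours of cell culture at 37 deg C; exposure then lasted 24 hr. Luciferase assay detection reagent was dispensed and plates read for luminescence after a 12 min room-temperature wait.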
p53 reactivator – restores transcriptional activity of mutant p53; 320,000 tested, 0.063% active; H1299 p53-A138V BP100-luciferase reporter, luminescence, 24 h; Potency, µM (doses to about 92.2 µM), without a hit: at the top dose activity change, positive = activation, most hits filed as activators; AID 504706; also: potency is read from the fitted curve at half-maximal effect; % of control where 0% means no effect; nearly all actives have a fitted effect of over 45% in size
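p53-null H1299 cells stably carrying temperature-sensitive p53-A138V and a BP100-luciferase reporter were pinned with compounds (4-point, 1:5 series) and held 24 hrs at 37 deg C. Luminescence was read 10 min after detection reagent.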
ClpP mod – qHTS Assay for Activators of ClpP; 340,000 tested, 1.9% active; Potency, µM (series often up to 57.5 µM), for inactives: at the top dose activity change, negative = active; purified B. subtilis ClpP, FRET peptide cleavage, 20 min; ATP-dependent Clp protease proteolytic subunit (Bacillus subtilis (strain 168)), P80244; AID 651965, 2013; active = well fitted falling curve with a large enough effect; inconclusive = small, poorly fitted or top-dose-only effect; inactive = no such curve, though single readings can be large or run the other way; also: potency is read from the fitted curve at half-maximal effect; the source files actives as falling curves though it sought activators and does not explain the sign; nearly all actives have a fitted effect of over 65% in size
Target sequence (P80244 whole entry, looked up): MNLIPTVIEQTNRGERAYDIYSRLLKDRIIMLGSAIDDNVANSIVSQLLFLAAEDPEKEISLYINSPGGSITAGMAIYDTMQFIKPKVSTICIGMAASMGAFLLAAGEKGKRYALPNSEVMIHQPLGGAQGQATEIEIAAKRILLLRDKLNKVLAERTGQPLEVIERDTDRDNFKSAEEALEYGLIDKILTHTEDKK
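ClpP 10 microg/mL final, pH 8 Tris/KCl buffer with BSA, glycerol, Tween-20; compound pinned in; FRET-FV substrate; RT 20 min; Ex320/Em430; ΔFRET vs ADEP 5.8 microM, DMSO, no enzyme.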
Active calls of the source: *; ? = inconclusive; / = no result shown; [ ] = dose if it differs, or a comment. Unless noted, calls follow the shape of the dose curve; as a rule, active = well fitted curve in the direction sought with a large enough effect; inconclusive = small, poorly fitted or top-dose-only effect, or another doubt; inactive = no such curve, though single readings can be large; an effect the other way counts as inactive or inconclusive.

SMILES | GLP-1R inv ag | GLP-1R agonist | LDHA block | GLP1R cytotox | p53 reactivator | ClpP mod
CCOc1ccc(NC(=O)CN2CCN(CC(=O)Nc3ccccc3OC)CC2)cc1 | ? | -6% | -1 | -8% | -10% | 0%
CCOc1ccc(Br)cc1C1N2CC3(CC)CN1CC(CC)(C2)C3=O (configuration not stated) | / | / | -3 | / | / | /
Cc1ccc(CNC(=O)c2cccc(-n3cnnn3)c2)cc1 | 13% | 2% | -2 | -17% | -4% | 1%
C[C@@H](CO)NC(=O)c1ccc2c3n(nc2c1)-c1ccccc1CO3 | 3.5µM* | -5% | -6 | -50% | 5% | 4%
COc1cc(Br)ccc1C1CC(=O)C(C)C(c2ccc(Br)cc2OC)N1 (configuration not stated) | 10µM* | 11% | -1 | 3% | -4% | 0%
C=CCn1c(COc2ccccc2)nnc1SC(C)C(=O)N/N=C/c1cc(Cl)ccc1O (configuration not stated) | 8.9µM* | -17% | 0 | -10% | ? | -2%
COCC(C)NC(=O)c1ccccc1OC(C)=O (configuration not stated) | 2% | -7% | -6 | 9% | 7% | 25µM*
Cc1ccccc1N=CC=C1OC(C)(C)C(C)(C)O1 | ? | -8% | -3 | -13% | 2% | -21%
CC(C)(C)c1ccc(C(=O)N2CCC(=O)N(C(COCc3ccccc3)Cc3ccccc3)CC2)cc1 (configuration not stated) | ? | 7% | 6 | ? | -5% | -2%
COc1ccc(COc2cc(-c3cccc(OC)c3)nc3ccc(NC(=O)c4cccnc4)cc23)cc1 | 2.8µM* | 12% | 2 | -20% | 1% | ?
COc1ccc(CN2CCN(Cc3c[nH]c4ccccc34)CC2)c(OC)c1 | ? | 4% | -33* | -7% | / | -6%
O=C(NC1CCCCCC1)c1c(O)c2cccc3c2n(c1=O)CCC3 | / | / | / | / | -10% | /
CC(NC(=O)c1ccccc1Br)C1CC2CCC1C2 (configuration not stated) | ? | 8% | -3 | -3% | / | /
COc1cccc(-c2nnc(Nc3nc4c(F)cccc4s3)o2)c1 | ? | 0% | -4 | 1% | ? | 28µM*
COc1ccc(/C=C2\CCC(C3CCCC3)C2=O)cc1 (configuration not stated) | 19% | ? | -3 | 1% | ? | -4%
COc1cc(OC)cc(C(=O)NNC(=O)CCCOc2ccccc2)c1 | -16% | -3% | 0 | 0% | -4% | -1%
O=C1NN(c2ccc(Cl)c(Cl)c2)C(=O)/C1=C/c1ccc(-c2ccccc2C(=O)O)o1 | ? | -2% | -14 | -17% | -4% | /
Cc1ccc(Cl)cc1NC(=O)CSCc1cnn(-c2ccccc2)c1-n1cccc1 | 10µM* | / | 1 | -11% | / | -2%
O=S1(=O)c2ccccc2OC(COCc2ccccc2)CN1Cc1ccccc1 (configuration not stated) | ? | -2% | -1 | 6% | 10% | -2%
CN(C)CCCNC(=O)c1cc2sc3ccccc3c2s1 | 4µM* | 6% | -5 | ? | 18% | /
C=CCn1c(-c2ccc(OC)cc2)nc2nc3ccccc3nc21 | 58% | 20% | -13 | 5% | 9% | 25µM*
Cc1cc(-c2ccc(C)c(S(=O)(=O)Nc3cccc(C)n3)c2)on1 | 5% | / | -5 | 3% | / | 32µM*
O=C(c1ccccc1)C1OC1C(=O)c1ccccc1 (configuration not stated) | ? | -2% | -9 | -24% | / | /
COc1cc(-c2nc(-c3cccc(Cl)c3)c(-c3ccccc3)[nH]2)cc(OC)c1OC | 3.5µM* | / | 3 | ? | / | 5%
COc1ccc(CCNC(=S)N2CCC(Cc3ccccc3)CC2)cc1OC | -25% | 7% | -5 | 14% | 5% | 7.9µM*
SMILES | GLP-1R inv ag | GLP-1R agonist | LDHA block | GLP1R cytotox | p53 reactivator | ClpP mod
Cc1cccc(CSc2cn(CC(=O)N3CCOCC3)c3ccccc23)c1 | ? | 0% | -2 | -16% | ? | -1%
Cc1ccc(S(=O)(=O)NN=C2CC(C)(C)OC2(C)C)cc1 | 7% | 7% | 1 | 2% | / | 0%
COC(=O)[C@@]12C[C@@H](CC(=O)NCCCN3CCCC3=O)C(=O)N(Cc3ccc4c(c3)OCO4)C1=CCC(C)(C)C2 | -3% | / | 2 | -6% | / | 2%
COc1cccc2sc(=NC(=O)CCS(=O)(=O)c3ccc(C)cc3)n(C)c12 | -11% | -6% | -9 | 0% | -7% | 3.2µM*
N#Cc1ccc(OCC(=O)N2CCc3ccccc32)cc1 | 6% | -7% | -12 | 2% | 18% | -16%
CSc1nc(N)c2c(n1)NC1=C(C(=O)CC(C)(C)C1)C2c1cccs1 (configuration not stated) | / | / | -5 | / | / | /
c1ccc2c(-c3cncc4ccccc34)cncc2c1 | 2µM* | 4% | -6 | -7% | / | /
CC1CCC/C=C/C(=O)c2c(O)cc(O)cc2CC(=O)O1 (configuration not stated) | 5µM* | -10% | 9 | ? | -13% | -7%
COCCN(C(=O)Cc1cccs1)C(C(=O)NCc1ccc(OC)cc1)c1ccc(C)cc1 (configuration not stated) | ? | 0% | -4 | -1% | -4% | -20%
CCOC(=O)N1CCN(C(=O)/C=C/c2ccc(C(C)(C)C)cc2)CC1 | ? | 5% | -3 | 16% | -10% | -5%
O=C(N/N=C/c1cccc(F)c1)c1csc2c1CCCC2 | ? | -17% | 0 | -7% | 10% | 2%
Cc1cc(C(=O)CSc2nc(N)cc(=O)[nH]2)c(C)n1-c1ccc(OC(F)F)cc1 | 1%[7.66 µM] | 4% | -7 | 5%[7.66 µM] | -3% | 32µM*
Cc1ccc(NC(=O)N2CCCN(Cc3ccc(F)cc3)C2)cc1C | 4µM* | -12% | -9 | ? | -18% | -3%
CCc1ccc(C(=O)COC(=O)C2CCN(c3ccc(C(F)(F)F)cn3)CC2)cc1 | 6% | -14% | -5 | 1% | -3% | -5%
C/C(=N\NC(=O)c1ccc(Cl)c(Cl)c1)c1ccccn1 | ? | 7% | 0 | ? | ? | /
N=c1c(S(=O)(=O)c2ccccc2)cc2c(=O)n3ccccc3nc2n1C1CCCCC1 | 10µM* | 23% | 0 | 0% | / | /

Screening results from PubChem BioAssay.
